# ERG-DNA inh: inhibitors of human ERG Ets domain-DNA interaction; P11308; fluorescence polarization, His-ERG Ets domain / labelled DNA; Potency, µM (titrated, usually from 76.9 µM), for the others: top-dose FP activity, negative = inhibition, actives largely listed as inhibitors; actives 0.028% (n = 370,000); AID 624246; active = well fitted inhibition curve with a large enough effect in the polarisation, with a control signal flat; inconclusive = small, poorly fitted or top-dose-only effect, or effect the other way, or a change in a side signal; inactive = no such curve, though single readings can be large or run the other way; the % refers to the polarisation;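 also: polarization taken with two DNA probes labelled with fluorescein and Texas red; potency is read from the fitted curve at half-maximal effect; % of control where 0% means no effect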
#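 His-tagged ERG Ets domain (1 uM in the protein solution; 300mM KCl, 50mM Tris-HCl, 1mM EDTA, 1mM DTT, pH 7.5) received compound, then a probe mix of 5 nM fluorescein-DNA and 100nM Texas-615-DNA. Fluorescence polarization was read for both dyes.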
# Menin-MLL TR inh: displaces Texas Red mutant MLL peptide from human menin | actives 0.23% (n = 270,000) | AID 1768 | Menin + Texas Red MLL mutant peptide, fluorescence polarization | O00255 | Potency, µM (top dose mostly 61.6 µM), for the others: at the top dose FP activity change, negative = inhibition, usual class: inhibitors; active = well fitted inhibition curve with a large enough effect in the polarisation, with a control signal flat, not every such curve was filed as active; inconclusive = small, poorly fitted or top-dose-only effect, or effect the other way, or a change in a side signal; inactive = no such curve, though single readings can be large or run the other way; the % refers to the polarisation; also: potency is read from the fitted curve at half-maximal effect; % of control where 0% means no effect
# Target sequence (O00255 whole entry, looked up): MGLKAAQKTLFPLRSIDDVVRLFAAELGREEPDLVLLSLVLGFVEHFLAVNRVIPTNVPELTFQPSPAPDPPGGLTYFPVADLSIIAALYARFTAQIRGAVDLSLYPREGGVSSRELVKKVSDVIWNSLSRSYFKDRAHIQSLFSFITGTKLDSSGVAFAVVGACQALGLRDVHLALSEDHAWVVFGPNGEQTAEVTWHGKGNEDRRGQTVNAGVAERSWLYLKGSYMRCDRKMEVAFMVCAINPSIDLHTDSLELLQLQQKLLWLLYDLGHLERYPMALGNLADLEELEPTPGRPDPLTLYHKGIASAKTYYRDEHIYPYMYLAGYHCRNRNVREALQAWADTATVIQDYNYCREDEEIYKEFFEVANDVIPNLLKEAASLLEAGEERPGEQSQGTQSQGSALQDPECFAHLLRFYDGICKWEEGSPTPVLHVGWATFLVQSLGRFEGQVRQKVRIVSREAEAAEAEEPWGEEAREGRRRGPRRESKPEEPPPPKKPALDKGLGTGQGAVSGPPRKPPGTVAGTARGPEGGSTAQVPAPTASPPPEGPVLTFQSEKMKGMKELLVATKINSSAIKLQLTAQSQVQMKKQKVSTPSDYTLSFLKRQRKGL
# MmCpn inh: inhibitors of Methanococcus maripaludis chaperonin TRiC (MmCpn); Potency, µM (highest dose often 76.9 µM), for the others: at the highest dose activity, negative = inhibition, usual class: inhibitors; purified Mm-Cpn ATPase, ADP Transcreener TR-FRET; actives 0.031% (n = 330,000); also: potency is read from the fitted curve at half-maximal effect; % is scaled to controls: 0 for no effect and ±100 for the full control effect; nearly all actives have a fitted effect of over 80% in size
#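 ATPase turnover read by TR-FRET ADP competition (Eu cryptate antibody/ADP-d2, 665/590 nm): 10uM ATP final, 25nM Mm-CPN final, 30 min 37degC after 10-min compound preincubation, pH 7.4 Tris/KCl/MgCl2/DTT buffer.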
# CXXC DNA block: inhibitors of human MLL CXXC domain-DNA interaction | actives 0.037% (n = 290,000) | AID 2662 | MLL-CXXC / FITC-HOXA9 DNA fluorescence polarization | Potency, µM (top dose mostly 115 µM), for inactives: at the top dose activity change, negative = inhibition, actives largely listed as inhibitors; active = well fitted inhibition curve with a large enough effect in the polarisation, with a control signal flat, not every such curve was filed as active; inconclusive = small, poorly fitted or top-dose-only effect, or effect the other way, or a change in a side signal; inactive = no such curve, though single readings can be large or run the other way; the % refers to the polarisation; also: potency is read from the fitted curve at half-maximal effect
#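 Steps: dispense CXXC domain solution (7 uM) → pin compounds or unlabeled HOX-A9 DNA control → 5 min ambient → add FLSN-HOX-A9 solution (50 nM) → spin → 30 min ambient → fluorescence polarization. Tris pH 7.5/NaCl/DTT/BSA buffer.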
# Menin-MLL FL inh: menin-MLL binding inhibition, fluorescein peptide | Fluorescence polarization, fluorescein-MLL peptide displacement from menin | FP activity change, % at 61.4 µM | 290,000 tested, under 10 active | AID 1766; active = well fitted curve in the direction sought with a large enough effect in the polarisation, not every such curve was filed as active; inconclusive = small, poorly fitted or top-dose-only effect, or effect the other way, or a change in a side signal; inactive = no such curve, though single readings can be large or run the other way; the % refers to the polarisation; also: % of control where 0% means no effect
# MLL CXXC FP-Fl: disrupts human MLL CXXC domain binding to DNA; shares compounds with CXXC DNA block; MLL CXXC-DNA binding, fluorescein FP; Potency, µM (highest dose often 345 µM), for inactives: at the top dose activity change, negative = inhibition, most hits filed as inhibitors; actives 70% (n = 200); also: potency is read from the fitted curve at half-maximal effect; nearly all actives have a fitted effect of over 80% in size
# MLL CXXC TxRed: MLL CXXC-DNA interaction inhibition, Texas Red FP. Potency, µM (doses to about 345 µM), for the others: top-dose activity change, negative = inhibition, actives largely listed as inhibitors. MLL CXXC-DNA binding, Texas Red fluorescence polarization. shares compounds with CXXC DNA block. AID 624161. actives 40% (n = 200); also: potency is read from the fitted curve at half-maximal effect; % is scaled to controls: 0 for no effect and ±100 for the full control effect; nearly all actives have a fitted effect of over 75% in size
# MLL CXXC TRF: MLL CXXC-DNA interaction inhibition, HTRF readout; shares compounds with CXXC DNA block; MLL CXXC-DNA binding, HTRF, biochemical; Potency, µM (doses to about 172 µM), inactives show at the highest dose activity change, negative = inhibition, actives largely listed as inhibitors; actives 30% (n = 210); AID 624162; also: % is scaled to controls: 0 for no effect and ±100 for the full control effect; nearly all actives have a fitted effect of over 80% in size
# Active calls of the source: *; u = inconclusive; x = not tested or not shown; [ ] = dose if it differs, or a comment. Many of the other results were omitted from the sample, so hits are more common in it than they were. Unless noted, calls follow the shape of the dose curve; as a rule, active = well fitted curve in the direction sought with a large enough effect; inconclusive = small, poorly fitted or top-dose-only effect, or another doubt; inactive = no such curve, though single readings can be large; an effect the other way counts as inactive or inconclusive.
SMILES,ERG-DNA inh,Menin-MLL TR inh,MmCpn inh,CXXC DNA block,Menin-MLL FL inh,MLL CXXC FP-Fl,MLL CXXC TxRed,MLL CXXC TRF
O=C(OC1Cc2c(O)cc(O)cc2OC1c1cc(O)c(O)c(O)c1)c1cc(O)c(O)c(O)c1 (centres undefined),x,u,x,x,22,x,x,x
CCc1ccccc1NC(=O)NNS(=O)(=O)c1cc(C)ccc1C,2%,-1%,-2%,14µM*,0,u,-24%,0%
CCOc1cc(C=C2C(=O)NC(=O)NC2=O)cc([N+](=O)[O-])c1O,x,u,-11%,32µM*,-7,20µM*,89µM*,19µM*
COc1ccc(N=Cc2c(O)n(Cc3ccccc3)c(=S)[nH]c2=O)c(OC)c1,-1%,x,-5%,32µM*,u,159µM*,-1%,8%
O=C(O)Cn1cc(/C=C2\C(=O)NC(=O)N(Cc3ccco3)C2=O)c2ccccc21,30%,u,-4%,u,u,7.1µM*,40%,49µM*
O=P(O)(O)C(Cl)(Cl)P(=O)(O)O,x,-2%,x,35µM*,-5,u,u,24µM*
CCOC(=O)C(SP(=S)(OC)OC)c1ccccc1 (centres undefined),x,-14%,x,x,5,x,x,x
Cc1cc(/C=C2\C(=O)NC(=O)N(c3ccccc3)C2=O)c(C)n1-c1ccc(C(=O)O)c(Cl)c1,6%,23%,-3%,u,15,7%,113µM*,-2%
COc1ccc(OCCOc2cccc(C=C3C(=O)NC(=O)NC3=O)c2)cc1,x,49%,-3%,u,-1,45µM*,u,39µM*
CC(CO)NC(=O)C1C=C2c3cccc4[nH]cc(c34)CC2N(C)C1 (centres undefined),x,-15%,x,32µM*,u,142µM*,u,24%
O=c1[nH]c(O)c(/C=C2\C=NN=C2c2ccccc2)c(=O)[nH]1,6%,3%,0%,u,6,5%,126µM*,49µM*
COc1cc(C=C2C(=O)NC(=O)NC2=O)ccc1O,9%,24%,2%,u,u,56µM*,159µM*,122µM*
CC1CC2CCC(O2)C(C)C(=O)OC(C)CC2CCC(O2)C(C)C(=O)OC(C)CC2CCC(O2)C(C)C(=O)OC(C)CC2CCC(O2)C(C)C(=O)O1 (centres undefined),x,u,x,x,1,x,x,x
Cc1ccc(N2C(=O)NC(=O)/C(=C\c3cn(CC(=O)O)c4ccccc34)C2=O)cc1,2%,57%,0%,u,16,14µM*,71µM*,-60%
CC1=C(O)C(=O)[C@H]2O[C@@H]2C1=O,x,1%[24.8 µM],x,x,-15,x,x,x
Cc1cc(/C=C2\C(=O)NC(=O)N(c3ccc(F)cc3)C2=O)c(C)n1-c1cccc(C(=O)O)c1,11%,10%,-1%,-19%,8,x,x,x
O=C1NC(=S)NC(=O)C12C(c1ccc(F)cc1)NC(=S)NC2c1ccc(F)cc1 (centres undefined),-6%,x,1%,u,1,u,31%,-10%
CN(C)c1ccc(C=C2C(=O)NC(=O)NC2=O)cc1[N+](=O)[O-],-9%,14%,2%,-8%,0,x,x,x
CN(CCOc1ccc(C=C2C(=O)NC(=O)NC2=O)cc1)c1ccccn1,-2%,7%,2%,-3%,0,x,x,x
O=P(O)(O)CCCl,x,-6%,x,x,-1,x,x,x
C/C1=C/C(=O)O[C@@H]2C[C@@H](CC[C@H](C)/C=C\CC1)O[C@@](O)(C1CSC(=O)N1)C2 (some centres undefined),x,1%,x,x,0,x,x,x
C[C@@H]1C(=O)O[C@H]2C[C@@]34[C@H]5C[C@@H](C(C)(C)C)[C@]36[C@H](OC(=O)[C@H]6O)O[C@]4(C(=O)O5)[C@]21O,x,-14%,x,x,0,x,x,x
Oc1cc[c]([Hg][Cl])cc1,x,4%,x,-8%,-6,x,x,x
Cc1cc(/C=C2\C(=O)NC(=O)N(c3ccccc3F)C2=O)c(C)n1-c1cc(C(=O)O)cc(C(=O)O)c1,13%,26%,0%,13µM*,8,8µM*,22µM*,24µM*
N#CC(=Cc1ccc(O)c(O)c1)C(N)=S,x,11%,x,42%,u,x,x,x
CN1C2CC(OC(=O)C(CO)c3ccccc3)C[C@@H]1[C@H]1OC21 (some centres undefined),x,4%,x,x,2,x,x,x
CC1=NN(c2ccccc2)C(=O)/C1=C/c1c(O)[nH]c(=O)[nH]c1=O,0%,21%,-2%,1%,-1,x,x,x
CCN1C(=O)NC(=O)/C(=C\c2cn(CC(=O)O)c3ccccc23)C1=O,x,24%,2%,u,27,x,x,x

# Screening data from PubChem BioAssay.
